High-throughput results from PubChem.
aSyn UTR act = Activators via SNCA 5'UTR binding, MLPCN | alpha-synuclein 5'UTR reporter, activators screen | activity score, % (tested at 7.5 µM), hits read low | hit rate 7.1% among 300,000 | AID 1814, 2009; in the data active means activity score below about -60%
* hit, by the source's call. A selection follows.

SMILES | aSyn UTR act
CC(C)CC(=O)Nc1ccc(-c2cn3cccnc3n2)cc1 | -79.9*
Cc1ccc(/C=N/N=C/c2ccc(C)s2)s1 | -199.3*
COc1cc(C)ccc1OCc1cc(C(=O)NC(C)Cn2cncn2)no1 (stereo not drawn) | -154.8*
COc1ccc(-c2c(C)nc3c(-c4ccccn4)cnn3c2N)cc1 | -180.9*
CCC(C)NC(=O)c1cn(-c2cccc(C)n2)cn1 (stereo not drawn) | -110.5*
COc1ccc(-c2ccc3oc(-c4ccsc4)cc3c2)cc1 | -139.7*
CC(=O)c1ccc(NC(=O)CNCc2cccs2)cc1 | -134.0*
CCOc1ccc2nc(SCC(=O)N(C)C)[nH]c2c1 | -92.1*
COc1cccc(NC(=O)COc2ccc3c(c2)CCC3)c1 | -65.2*
COc1ccc2c(=O)c3c(=O)n(-c4ccccc4)c(-c4ccco4)nc3oc2c1 | -95.6*
O=C(c1cc2ccccc2oc1=O)N(c1ccc(Cl)cc1)C1C=CS(=O)(=O)C1 (stereo not drawn) | -154.6*
CCC(C)(C)C1CCC(=NNC(=O)c2ccoc2C)CC1 (stereo not drawn) | -111.8*
O=C(c1cc(COc2ccc(F)cc2F)on1)N1CCSCC1 | -117.5*
O=C(/C=C/c1ccc(O)c(O)c1)OCCc1ccccc1 | -130.9*
COc1ccc(C)cc1NC(=O)C1COc2ccccc2O1 (stereo not drawn) | -67.3*
CCOC(=O)c1sc(N2C(=O)C(O)=C(C(=O)c3ccco3)C2c2cccc(Cl)c2)nc1C (stereo not drawn) | -81.2*
O=C(Nc1nnc(C2CC2)s1)c1cccs1 | -74.1*
Cc1ccc2nc(-c3ccc(SCC(=O)Nc4nnc(C)s4)nc3)[nH]c2c1 | -93.7*
CCOc1ccc(C(=O)NC2=NCCS2)cc1 | -84.5*
O=C(Nc1ccc(F)cc1F)c1cccc(C(=O)Nc2ccc(F)cc2F)n1 | 86.7
Cc1sc2ncnc(Sc3ccccc3C(=O)Nc3ccc(Br)cc3)c2c1C | -86.3*
COc1ccc(/C(C)=N/Nc2ccc(F)cc2F)c(O)c1 | -96.7*
Cn1c2ccc(CC(=O)O)cc2c2cc(CC(=O)O)ccc21 | -64.7*
CCCOc1ccc2cc(-c3ccccn3)c(=O)oc2c1 | 77.2
O=C(O)/C=C/C(=O)Nc1ccc2c(c1)C(=O)c1ccccc1C2=O | -64.8*
SMILES | aSyn UTR act
CC(=O)c1sc(-c2ccccc2)cc1N | -63.2*
Cc1ccc(NC(=O)C2COc3ccccc3O2)c(C)c1 (stereo not drawn) | -110.0*
CCCCN=C1NN=C(c2cc3ccccc3o2)CS1 | -106.0*
CCCC/C=C1\CCc2c([nH]c3ccccc23)C1=O | -75.0*
Cn1cccc1C(=O)N/N=C/c1c(Cl)cccc1Cl | -99.9*
Clc1cccc(Cl)c1/C=C/c1ccn[nH]1 | -232.3*
NC(=O)c1ccccc1OCCOc1ccc(Br)cc1 | -62.9*
Cc1ccc2nc(-c3cc(-c4ccccc4)no3)cn2c1 | 85.8
CC(C)C/C=C1\CCc2c([nH]c3ccccc23)C1=O | -229.2*
Cc1c(C(=O)N(C)c2ccc(Cl)cc2)cnn1-c1ccccc1 | -64.0*
O=C(OCc1nc2ccccc2s1)c1cnccn1 | -133.5*
C/C(=N\NC(=O)CSCc1ccccc1Cl)c1cc(O)ccc1O | 61.8
COc1ccc(C(=O)Nn2c(SCC(=O)N3CCC(C)CC3)nc3ccccc3c2=O)cc1 | 82.8
CC(=O)Nc1ccc(Nc2ncnc3c2cnn3-c2cccc(C)c2)cc1 | -158.8*
CCOC(=O)c1sc(=NC(=O)CCSc2ccccc2)n(C)c1C | -146.3*
Cc1cc(-c2nnc(SCC(=O)Nc3ccccn3)o2)no1 | -71.9*
CCOc1ccc(NC(=O)C(c2ccccn2)N(C(=O)CCl)c2ccc(OC)cc2)cc1 (stereo not drawn) | -161.0*
COc1ccc(CNC[C@@H](CCCCN(C)Cc2ccc(OC)cc2)N2C[C@H](c3ccccc3)N(CCc3ccc(Cl)c(Cl)c3)C(=O)C2=O)cc1 | 92.2
CCCS(=O)(=O)N1CCCC(C(=O)Nc2ccc3c(c2)CCC3)C1 (stereo not drawn) | -70.8*
COCC(=O)Nc1c(C(=O)Nc2ccccc2OC)oc2ccccc12 | -146.9*
Cc1ccc(/C=N/NC(=O)c2ccoc2C)o1 | -137.4*
CCCCC(=O)/C=C/n1c(=S)oc2ccccc21 | -150.7*
O=C(Cc1ccccc1[N+](=O)[O-])NCc1ccc(Cl)cc1 | -93.9*
O=[N+]([O-])c1ccc(-c2ncc(-c3ccc(Br)cc3)o2)cc1 | -194.9*
Cc1nc(C)c(-c2csc(Nc3ccccn3)n2)s1 | -84.7*
SMILES | aSyn UTR act
CCCc1nn(C)c(C(=O)Nc2cccc(CC)c2)c1Cl | -84.2*
COc1ccc(-c2cc3ccccc3[nH]2)cc1 | -159.3*
Cc1oc(/N=C/c2ccc3c(c2)OCO3)c(C#N)c1C | -73.8*
CCc1cc2c(=O)c(-c3cscn3)coc2cc1O | -139.1*
CS(=O)(=O)Nc1ccc(C(=O)Nc2ccc3ccccc3c2)cc1 | -213.6*
CC(C)CCNC(=S)Nc1ccc(Br)cc1 | -69.2*
Cc1ccc2oc(-c3ccc(C)c(NC(=O)Cc4cccs4)c3)nc2c1 | -142.3*
COc1cc(C)ccc1OCc1cc(C(=O)N2CCN(C3CCCCC3)CC2)no1 | -99.0*
COc1cc(C=O)ccc1OS(=O)(=O)c1ccccc1[N+](=O)[O-] | -118.7*
COc1ccc(NC(=O)CCC(=O)N/N=C/c2ccc([N+](=O)[O-])s2)cc1 | -79.1*
N#C/C(=C\c1cccnc1)c1nc2c(s1)CCCC2 | -140.9*
CCOCCCNC(=O)C1CCN(Cc2ccc(OCc3ccccc3)c(OC)c2)CC1 | -117.3*
Cc1cccc(/C(N)=N/OC(=O)c2ccco2)c1 | -108.8*
CC(=Nc1ccccc1O)c1sc2ccccc2c1O | -93.1*
CCC(NC(=O)Nc1nnc(C(F)(F)F)s1)(C(F)(F)F)C(F)(F)F | 108.9
O=c1sc(N2CCN(c3ccc(F)cc3)CC2)nc2ccsc12 | -179.1*
CN(C)/C=C/C(=O)c1ccc(Cl)c([N+](=O)[O-])c1 | -73.2*
COc1cccc(N=c2oc3ccccc3cc2-c2nc3ccccc3[nH]2)c1 | -80.4*
Cc1nc(NC(C)C)c2cnn(CCc3ccccc3)c2n1 | -133.3*
CN(C)N1C(=O)/C(=C/c2ccco2)SC1=Nc1ccccc1 | -63.6*
Oc1[nH]c2ccccc2c1N=Nc1nncc2ccccc12 | -62.2*
O=C(Nc1nc2ccccc2s1)c1cc(-c2ccccc2)nn1-c1ccccc1 | -136.6*
Clc1cccc(Cl)c1Cn1ccc(C2CC2)n1 | -99.9*
COc1cccc(C(=O)Nc2cccc(SC)c2)c1 | -156.0*
Cn1cnc2cc(NC(=O)c3ccc(Cl)cc3)ccc21 | -138.6*
SMILES | aSyn UTR act
COCCNC(=O)c1cc2c(s1)-c1ccc(Cl)cc1SC2 | -103.9*
CCOc1cc(/C=C2\CN(CC)C/C(=C\c3ccc(O)c(OCC)c3)C2=O)ccc1O | 102.4
Cc1ccc(NC(=O)c2oc3ccccc3c2C)nc1 | -94.1*
O=C(/C=C/Nc1ccc(F)c(Cl)c1)c1ccco1 | -147.8*
Cc1ccc(N/C=C/C(=O)c2ccco2)c(O)c1 | -158.4*
Cc1ccc(C(=O)Nc2ccc3c(c2)OCCO3)c(C)c1 | 73.5
Fc1ccc(Nc2nc(-c3cccnc3)cs2)cc1 | -264.9*
O=C(/C=C/c1ccc(O)c(O)c1)c1ccccc1O | -293.4*
CCOc1ccc(C(=O)N[C@H](C(=O)Nc2cccc(S(=O)(=O)N3CCCCC3)c2)C(C)C)cc1 | 75.6
Cc1cccc2c(=O)c(C(=O)NCc3cccs3)c[nH]c12 | -110.4*
N/C(=N\OC(=O)CC1CCCCC1)c1cccc(Br)c1 | -84.4*
CC(C)N=C1NN=C(c2ccc(Cl)c(Cl)c2)CS1 | -228.1*
CN1CCN(c2ccc(NC(=O)c3cccc(OCc4ccccc4)c3)cc2)CC1 | -85.5*
CN1CCN(c2ccc(NC(=O)COc3ccccc3)cc2Cl)CC1 | -192.1*
N#Cc1ccccc1CSc1nc2ccc(NC(=O)c3ccccc3C(=O)O)cc2s1 | -87.4*
COCCN1CCN(C(=O)c2cc(COc3cc(C)ccc3C)on2)CC1 | -127.0*
